# HCMV inh: human cytomegalovirus inhibition; HFF cells, HCMV-luciferase reporter, 72 h; active compounds read low; 4.5% of 410,000 active; activity change, negative = inhibition, % at 57.5 µM; in the data active = activity change below about -60%; inconclusive = no clear call, values can overlap the other calls; inactive = above about -39%
#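 Inhibition of viral replication was scored as loss of reporter luminescence in HFFs infected with HCMV-luciferase (MOI 1 PFU/cell) for 72 h; compounds tested at 2 doses, normalized to buffer and Salinomycin controls.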
# FMDV antiviral: blocks foot and mouth disease virus | FMDV antiviral cell-based qHTS | Potency, µM (titrated, usually from 57.9 µM), without a hit: at the highest dose activity change, negative = inhibition, hits mostly inhibitors | 1.2% of 410,000 active | AID 1159524; calls by dose curve; tested in HEK293T cells; note: read-out not given here; potency is the fitted concentration of half-maximal effect; nearly all actives have a fitted effect of over 45% in size
# Giardia FBPA inh: blocks Giardia fructose-bisphosphate aldolase activity. Potency, µM (titrated, usually from 59.6 µM), for inactives: at the highest dose activity, negative = inhibition, most hits filed as inhibitors. AID 2451. 0.71% of 290,000 active. purified Giardia FBPA. A8B2U2; note: potency is the fitted concentration of half-maximal effect; nearly all actives have a fitted effect of over 55% in size
# Target sequence (A8B2U2 whole entry, looked up): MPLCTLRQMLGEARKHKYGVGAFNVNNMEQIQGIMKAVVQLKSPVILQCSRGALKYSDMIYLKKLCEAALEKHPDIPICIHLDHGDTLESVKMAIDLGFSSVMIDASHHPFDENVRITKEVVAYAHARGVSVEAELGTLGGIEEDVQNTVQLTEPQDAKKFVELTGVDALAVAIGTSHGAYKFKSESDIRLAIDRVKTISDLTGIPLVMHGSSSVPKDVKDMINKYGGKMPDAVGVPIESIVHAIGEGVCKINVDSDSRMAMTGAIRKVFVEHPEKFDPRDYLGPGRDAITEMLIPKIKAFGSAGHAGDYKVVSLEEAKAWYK
#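 40 nM FBPA preincubated 10 min at RT with compound (up to 57.5 uM final), then substrate plus GAPDH/TPI/NAD/arsenate coupling and diaphorase/resazurin added. Fluorescence read after 20 min at RT, 525/598 nm.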
# HCV inh: blocks hepatitis C virus | Huh7.5.1 HCVcc-Cre infection, luciferase reporter, 44 h | Potency, µM (titrated, usually from 41.8 µM), inactives show at the top dose activity change, negative = inhibition, actives largely listed as inhibitors | 3.4% of 340,000 active; note: potency is the fitted concentration of half-maximal effect
#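 Seed cells (1,000/well) for 4 h; treat with compound and infect with HCVcc-Cre, moi about 0.5. Incubate 44 h, then detect luciferase activity.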
# MARV entry inh: inhibitors of Marburg virus binding or cell entry. Marburg virus pseudotyped entry inhibition, cell reporter. Potency, µM (doses to about 37.8 µM), for the others: top-dose activity change, negative = inhibition, most hits filed as inhibitors. 1.8% of 300,000 active; calls by dose curve; tested in HEK293 cells; note: potency is the fitted concentration of half-maximal effect
# Lassa entry inh: inhibitors of Lassa virus binding or cell entry. Lassa virus pseudotype entry inhibition, cell reporter. Potency, µM (highest dose often 37.9 µM), for the others: at the top dose activity change, negative = inhibition, actives largely listed as inhibitors. 1.2% of 300,000 active. AID 540256; calls by dose curve; tested in HEK293 cells; note: potency is the fitted concentration of half-maximal effect; nearly all actives have a fitted effect of over 50% in size
# * = called active by the depositor; ? = inconclusive; . = no result shown; ! = a repeat was not active; [ ] = remark or other dose. In the library only some 8.3% were active in any assay of this set; here they are far more common. Unless noted, calls come from the whole dose curve; as a rule, active = well fitted curve in the direction sought with a large enough effect; inconclusive = small, poorly fitted or top-dose-only effect, or another doubt; inactive = no such curve, though single readings can be large; an effect the other way counts as inactive or inconclusive. % is set by controls: 0 for no effect and ±100 for the full control effect.
SMILES,HCMV inh,FMDV antiviral,Giardia FBPA inh,HCV inh,MARV entry inh,Lassa entry inh
CCOc1ccc(NC(=O)c2cnn(-c3ccc(C)c(Cl)c3)c2C2CCNCC2)cc1,-40,-4%,.,.,.,3%[46.1 µM]
CCNC(=O)C1(C)CCN(C(=O)c2ccccc2F)C1 (centres undefined),-98*,-14%,.,.,.,.
CCc1c(C)sc2nc(C(C)C)nc(SCC(=O)N3CCc4ccccc4C3)c12,-90*,.,0%,?,?,21µM*
CC1(C)CC(C(=O)N2CCOc3ccc(CN4CCC(Oc5cccnc5)CC4)cc3C2)CCO1 (centres undefined),.,-10%,.,.,.,.
CCOc1ccc(CCNC(=O)c2cccc(N3CCCC3=O)c2)cc1OCC,-79*,-2%,-1%,-14%,-13%,-10%
Cc1ccc2nc(-c3ccc(NC(=O)COC(=O)c4ccco4)cc3)sc2c1,-6,-55%,5%,4%,1.3µM*,2.2µM*
C/C=C/Cn1c(SCc2ccccc2)nc2c1c(=O)[nH]c(=O)n2C,18,?,-3%,-12%,?,13µM*
COc1ccccc1CNC(=O)c1cc2cccc3c2n1CCS3,?,-22%,.,.,.,?
C=CCc1c(C)nc2c(OC)cccc2c1Cl,-83*,7%,-5%,?,1%,6%
C[C@@H]1O[C@@H](O[C@H]2C[C@@H](O)[C@]3(CO)[C@@H]4C(CC[C@]3(O)C2)[C@@]2(O)CC[C@H](C3=CC(=O)OC3)[C@@]2(C)C[C@H]4O)[C@H](O)[C@H](O)[C@H]1O (some centres undefined),.,?,0%,.,0.032µM*,.
O=C(NC(=S)NNC(=O)c1ccccc1O)c1ccc([N+](=O)[O-])cc1,-70*,-9%,21%,?,.,.
CCc1nnc(NC(=O)CSc2nc(C)cc(C)c2C#N)s1,22,-9%,-2%,-2%,7.9µM*,?
Cc1ccccc1-c1nc2ccccc2c(=O)n1C1CCS(=O)(=O)C1 (centres undefined),-33,.,-5%,7%,-2%,15%
CC(=O)N1CCC2(CCCN(C(=O)Nc3cccc(C#N)c3)C2)CC1,.,-6%,-1%,.,.,.
CCc1ccc2nc(N(CCN(CC)CC)C(=O)c3ccco3)sc2c1,-4,0%,.,.,.,-4%[46.1 µM]
O=C(c1ccncc1)N1CCC2(CCCN(c3ncccn3)C2)CC1,.,1%,0%,.,.,.
CCc1cccc(NC(=O)C2CCN(S(=O)(=O)c3cccc(-c4noc(C)n4)c3)CC2)c1,-61*,-31%,.,.,.,?
OCC1OC(n2cnc3c(NCc4ccco4)ncnc32)C(O)C1O (centres undefined),-81*,-16%,0%,?,?,4.5µM*
CC(C)c1ccc(CN(C)C(=O)c2ccc(S(=O)(=O)NCc3ccco3)cc2)cc1,?,-26%,.,6.3µM*,.,.
O=C(Nc1nccs1)C1CCN(S(=O)(=O)c2cccs2)CC1,-28,-24%,7%,-12%,-23%,1%
O=C(CN1C(=O)c2cccnc2Sc2ccccc21)Nc1cc(F)ccc1F,16,1%,.,.,.,2%[46.1 µM]
CCN1CCN(c2ccc(NS(=O)(=O)c3c(C)nc4sccn4c3=O)cc2Cl)CC1,-68*,-10%,.,.,?,-25%[46.1 µM]
O=C(CCS(=O)(=O)c1nc(-c2cccs2)cc(C(F)(F)F)n1)Nc1cc(Br)ccc1O,-100*,14µM*,.,.,?,?
CCOc1ccc(NC(=O)Nc2nc(SCC)ns2)cc1,-61*,-30%,-20%,?,?,?
CCN(CC)C(=O)C1CCN(c2nnc(C)c3c(C)n(-c4ccc(Cl)cc4)nc23)CC1,6,-3%,.,.,.,6%[46.1 µM]
SMILES,HCMV inh,FMDV antiviral,Giardia FBPA inh,HCV inh,MARV entry inh,Lassa entry inh
CCOC(=O)N1CCN(C(=O)C2CCCN(S(=O)(=O)c3ccc(F)cc3)C2)CC1 (centres undefined),?,2%,2%,18%,-10%,-5%[46.1 µM]
CCc1ccccc1Nc1nc2cc(Cl)c(Cl)cc2nc1-n1nc(C)cc1C,-26,-3%,.,.,-20%[46.1 µM],8%[46.1 µM]
O=C1N(Cc2cccc(Cl)c2)C[C@@H]2C[C@@H](c3cccc4ncccc34)N3CCC[C@@]123,-19,-11%,3%,11µM*,?,?
CCN(CC)CCCn1c(=S)[nH]c2cc(Cl)ccc2c1=O,-9,-21%,0%,7.1µM*,-18%,0%
CN(CC(=O)Nc1ccc([N+](=O)[O-])cc1Br)Cc1c(F)cccc1Cl,-22,-4%,-7%,14µM*,.,.
O=C(CSc1nnc(NC(=O)c2ccc3c(c2)OCO3)s1)NCc1ccco1,14,-33%,-1%,18%,7.1µM*,?
O=C(NCc1ccco1)c1ccc(Cn2c(=O)c3sccc3n(Cc3cccc(F)c3)c2=O)cc1,-61*,-15%,4%,?,-1%,.
COc1cccc(NC(=O)C2CCN(S(=O)(=O)c3cc(-c4noc(C)n4)ccc3C)CC2)c1,-72*,?,.,.,.,?
CC(C)(CO)[C@H](O)C(=O)NCCC(=O)O,.,.,-2%[21.7 µM],.,.,.
CCN1C(=O)c2cccc3c(N)ccc(c23)C1=O,44,14%,4%,-2%,.,.
COc1cc(C(=O)N/N=C/c2ccccn2)cc(OC)c1OC,?,-5%,?,-5%,?,-20%[46.1 µM]
CCCc1cc(NC(=O)COC(=O)c2nccnc2N)n(-c2ccccc2)n1,-104*,-6%,.,-1%,.,.
CC1(C)Cc2c(c(-c3ccccc3)nc3sc4c(=O)[nH]c(=S)[nH]c4c23)CO1,.,-20%,4%,1%,-2%,1%
COc1cc(-c2nc3n(n2)C(c2ccc(F)cc2)C(C(N)=O)=C(C)N3)cc(OC)c1OC (centres undefined),3,-14%,.,.,7%[46.1 µM],-1%[46.1 µM]
COc1ccc(-n2c(=O)c3c4c(sc3n(Cc3ccc(F)cc3)c2=O)CN(C(C)=O)CC4)c(OC)c1,12,-6%,.,.,35%[46.1 µM],.
O=C(c1cccc(F)c1)N1CCC2(CC1)CN(C(c1ccccc1)c1ccccc1)C2,.,-6%,-1%,.,.,.
